HT1080NT lethal: kills 2HG-producing HT-1080-NT fibrosarcoma cells | HT-1080-NT fibrosarcoma viability, CellTiter-Glo ATP luminescence, 48 h | Potency, µM (highest dose often 46.1 µM), for inactives: at the highest dose activity, negative = less viability, hits mostly cytotoxic | actives 1.6% (n = 360,000) | AID 686970;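 also: NT is the 2HG producing partner of a matched IDH1 knockdown line; potency is read from the fitted curve at half-maximal effect; 0% = DMSO-treated cells and -100% = media-only wells without cells; nearly all actives have a fitted effect of over 55% in size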
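HT-1080-NT; 750 cells/well; 5% FBS RPMI; 48 h compound, 37 degrees C; CellTiter-Glo luminescence; curve fitting and curve-class assignment.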
TDP1 cell noCPT: qHTS for Inhibitors of human tyrosyl-DNA phosphodiesterase 1 (TDP1): qHTS in cells in absence of CPT | DT40 Tdp1-/- hTDP1 cells, no CPT, ATP luminescence, 48 h | Potency, µM (top dose mostly 46.2 µM), for the others: at the highest dose activity change, negative = growth inhibition, usual class: inhibitors | actives 15% (n = 420,000) | AID 686978, 2013; also: potency is read from the fitted curve at half-maximal effect; nearly all actives have a fitted effect of over 55% in size
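Growth of hTDP1-complemented DT40 Tdp1-knockout cells is measured by ATP luminescence after at least 48 hr compound exposure at 37 °C, with DMSO substituting for the 20 nM CPT used in the parallel screen.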
HT1080 IDH1KD tx: toxicity to HT-1080 IDH1 knockdown cells (counter line). HT-1080 IDH1 knockdown viability, ATP luminescence, 48 h. Potency, µM (doses to about 46.1 µM), for the others: at the top dose activity, negative = toxicity, hits mostly cytotoxic. actives 2% (n = 360,000). AID 686971;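 also: potency is read from the fitted curve at half-maximal effect; 0% = DMSO wells and -100% = cell-free medium wells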
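After a 2 h attachment period, IDH1KD HT-1080 cells took pin-transferred compound for 48 h at 37 °C; ATP-based luminescence after 10 min room-temperature reagent incubation reported viability.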
DT40 TDP1 CPT: growth inhibition of DT40 Tdp1-/-;hTDP1 cells with camptothecin (screen for TDP1 inhibitors); chicken DT40 Tdp1-/-;hTDP1 cells + 20 nM CPT, ATP luminescence, 48 h; Potency, µM (series often up to 46.2 µM), for the others: at the highest dose activity change, negative = growth inhibition, hits mostly inhibitors; actives 12% (n = 420,000); AID 686979; also: potency is read from the fitted curve at half-maximal effect; nearly all actives have a fitted effect of over 55% in size
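Chicken DT40 Tdp1-/- cells stably complemented with human TDP1 were seeded at 400 cells/well in medium containing 20 nM camptothecin, exposed to pin-transferred compounds, and grown at 37 °C for at least 48 hr. Viability was read as ATP luminescence.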
IL-1B inflam inh: inflammasome signaling inhibition, IL-1 beta readout | activity change, % at 57.5 µM | actives 4.7% (n = 360,000) | THP-1 LPS/ATP IL-1B secretion, AlphaLISA, 16 h; active compounds read low | AID 743279; in the data active = activity change below about -50%; inconclusive = mostly about -30% to -49%
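Secreted IL-1B measured by AlphaLISA bead assay after 16 h compound exposure of THP-1 cells; compounds (final up to 57.5 uM) added 1 h before LPS (250 ng/mL) and ATP (1.25 mM) stimulation; lower signal means less secretion.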
Starred values were filed as active, the others as inactive; [ ] = another dose, or the depositor's remark. A selection: hits, their analogues and other compounds. The true share with any hit is near 19%. Unless noted, calls follow the shape of the dose curve; as a rule, active = well fitted curve in the direction sought with a large enough effect; inconclusive = small, poorly fitted or top-dose-only effect, or another doubt; inactive = no such curve, though single readings can be large; an effect the other way counts as inactive or inconclusive. Unless noted, % is scaled to controls: 0 for no effect and ±100 for the full control effect.

`CC(=O)/C(=C/c1ccccc1)C(=O)Nc1ccccc1C` gave HT1080NT lethal inconclusive, TDP1 cell noCPT 4.6µM*, HT1080 IDH1KD tx inconclusive, DT40 TDP1 CPT inconclusive and IL-1B inflam inh -104*.
For Cc1onc(-c2ccccc2)c1C(=O)NC(=S)NNC(=O)c1ccc(O)cc1O the results were HT1080NT lethal inconclusive, TDP1 cell noCPT 4.6µM*, HT1080 IDH1KD tx -28%, DT40 TDP1 CPT 4.1µM* and IL-1B inflam inh 31.
CN(C)S(=O)(=O)c1ccc(C(=O)Nc2nc(-c3cc4ccccc4o3)cs2)cc1 was read as HT1080NT lethal inconclusive, TDP1 cell noCPT 2.9µM*, HT1080 IDH1KD tx inconclusive, DT40 TDP1 CPT 10µM* and IL-1B inflam inh -1.
For CC(CCc1ccccn1)C(=O)c1ccccc1 (configuration not stated) the results were HT1080NT lethal -1%, TDP1 cell noCPT 4%, HT1080 IDH1KD tx 13%, DT40 TDP1 CPT 8% and IL-1B inflam inh -20.
`CCOc1ccccc1CNC(=O)C1CCCN(c2ncnc3onc(-c4ccc(F)cc4)c23)C1` (configuration not stated) gave TDP1 cell noCPT 21µM* and DT40 TDP1 CPT inconclusive.
For CCc1[nH]nc2c1C(c1cccnc1)C(C#N)=C(N)O2 (configuration not stated) the results were HT1080NT lethal -2%, TDP1 cell noCPT -12%, HT1080 IDH1KD tx -2%, DT40 TDP1 CPT 1% and IL-1B inflam inh -27.
Screening COc1ccc(-c2cc(C(=O)Oc3ccc(C)cc3)c3cc(C)ccc3n2)cc1 returned TDP1 cell noCPT -2% and DT40 TDP1 CPT -23%.
Screening C[C@@H]1CN([C@@H](C)CO)C(=O)CCCn2nncc2CO[C@H]1CN(C)Cc1ccc(-c2ccccc2)cc1 returned HT1080NT lethal 12%, TDP1 cell noCPT 16µM*, HT1080 IDH1KD tx 8%, DT40 TDP1 CPT 0% and IL-1B inflam inh 27.
Screening NC(=O)c1ccccc1NC(=O)/C=C/c1cccc(Cl)c1 returned HT1080NT lethal -1%, TDP1 cell noCPT -13%, HT1080 IDH1KD tx 0%, DT40 TDP1 CPT -23% and IL-1B inflam inh inconclusive.
CN(C)C(=O)c1nc2ccccc2s1 was read as HT1080NT lethal 2%, TDP1 cell noCPT -7%, HT1080 IDH1KD tx 11%, DT40 TDP1 CPT 9% and IL-1B inflam inh 18.
Screening Cc1cccc(N2CCN(C(=O)c3ccc(NC(=O)c4nsc5ccccc45)cc3)CC2C)c1 (configuration not stated) returned TDP1 cell noCPT 6.5µM* and DT40 TDP1 CPT 9.2µM*.
`O=C(CCCc1ccccc1)Nc1ccc(Br)cc1F` gave HT1080NT lethal 1%, TDP1 cell noCPT inconclusive, HT1080 IDH1KD tx -6%, DT40 TDP1 CPT 15µM* and IL-1B inflam inh -11.
OCc1c(OCc2cccc(F)c2)ccc2ccccc12 was read as HT1080NT lethal -2%, TDP1 cell noCPT inconclusive, HT1080 IDH1KD tx 1%, DT40 TDP1 CPT inconclusive and IL-1B inflam inh 19.
For CCOC(=O)C1CCN(Cc2nc3ccccc3c(=O)n2-c2ccc(OCC)cc2)CC1 the results were HT1080NT lethal 1%[9.24 µM], TDP1 cell noCPT inconclusive, HT1080 IDH1KD tx 11%, DT40 TDP1 CPT inconclusive and IL-1B inflam inh -19.
`Nc1nnc(SCC(=O)N2CCN(Cc3ccccc3)CC2)s1` gave HT1080NT lethal 5%, TDP1 cell noCPT 0%, HT1080 IDH1KD tx 11%, DT40 TDP1 CPT -3% and IL-1B inflam inh 20.
NC(=O)OC[C@@H]1[C@H](NC(=O)/C(=N\OCC(=O)O)c2csc(N)n2)C(=O)N1S(=O)(=O)O was read as TDP1 cell noCPT -13% and DT40 TDP1 CPT 0%.
CC(C)(C)c1ccc(C(=O)Nc2ccc(Oc3cccnc3)nc2)cc1 was read as HT1080NT lethal -32%, TDP1 cell noCPT 13µM*, HT1080 IDH1KD tx inconclusive, DT40 TDP1 CPT inconclusive and IL-1B inflam inh -73*.
COc1cc([C@@H]2[C@H]3CNCC=C3C(C#N)=C(N)C2(C#N)C#N)ccc1OC(C)C was read as HT1080NT lethal -3%, TDP1 cell noCPT inconclusive, HT1080 IDH1KD tx -2%, DT40 TDP1 CPT 9.2µM* and IL-1B inflam inh -19.
For O=[N+]([O-])c1ccc2[nH]c(=S)sc2c1 the results were HT1080NT lethal inconclusive, TDP1 cell noCPT 21µM*, HT1080 IDH1KD tx -19%, DT40 TDP1 CPT 23µM* and IL-1B inflam inh -22.
`O=C(c1ccc2c(c1)OCO2)N1CCN(c2cccc(C(F)(F)F)c2)CC1` gave HT1080NT lethal 18µM*, TDP1 cell noCPT 21µM*, HT1080 IDH1KD tx inconclusive, DT40 TDP1 CPT 18µM* and IL-1B inflam inh -16.
COc1cc(C(=O)NC(C)c2cnn(-c3ccccc3C)c2C)cc(OC)c1OC (configuration not stated) was read as HT1080NT lethal -16%, TDP1 cell noCPT -14%, HT1080 IDH1KD tx -19%, DT40 TDP1 CPT -12% and IL-1B inflam inh 0.
For O=c1c(Cl)c(NCc2ccc(F)cc2)cnn1C12CC3CC(CC(C3)C1)C2 the results were HT1080NT lethal -2%, TDP1 cell noCPT 16µM*, HT1080 IDH1KD tx -9%, DT40 TDP1 CPT 16µM* and IL-1B inflam inh -11.
COc1ccc(C(CC(=O)Nc2ncccc2C)N2Cc3ccccc3C2=O)cc1 (configuration not stated) was read as HT1080NT lethal 8%, TDP1 cell noCPT -19%, HT1080 IDH1KD tx 0%, DT40 TDP1 CPT -19% and IL-1B inflam inh -8.
Screening Cc1ccccc1Cc1c(C)nc2nc(SCC(=O)NCCc3ccc(Cl)cc3)nn2c1C returned TDP1 cell noCPT inconclusive and DT40 TDP1 CPT 16µM*.
For CC(C)=CCC/C(C)=C/CNC(=O)C[C@H]1C[C@H](C(=O)N2CCCCC2)[C@@]2(CCc3ccccc3)c3[nH]c4cc(CCC(=O)N(C)C)ccc4c3CCN2C1=O the results were HT1080NT lethal -5%, TDP1 cell noCPT 8.2µM*, HT1080 IDH1KD tx 4%, DT40 TDP1 CPT 10µM* and IL-1B inflam inh -68*.
Cc1ccc(C(=O)NNC(=O)c2ccccc2)cc1S(=O)(=O)N1CCCCC1 was read as HT1080NT lethal 7%, TDP1 cell noCPT -29%, HT1080 IDH1KD tx 4%, DT40 TDP1 CPT -2% and IL-1B inflam inh 8.
